In PubChem BioAssay AID588849 (Broad Institute, 2011):
Potency and affinity values are given separately. Calls of active or inactive are those of the source. No rule for the calls is given here.

Each molecule was assayed against CAAX prenyl protease 2 (Homo sapiens) (UniProt Q9Y256) (assay: human Rce1 protease inhibitors, dose response, biochemical, yeast membranes, quenched-peptide fluorescence, cherry-pick (AID 588849)). Conditions: yeast membrane fractions expressing human Rce1, quenched-peptide fluorescence, 4 h; series mostly up to 10 µM.
CAAX prenyl protease 2 (Homo sapiens), sequence (Q9Y256 whole entry, looked up): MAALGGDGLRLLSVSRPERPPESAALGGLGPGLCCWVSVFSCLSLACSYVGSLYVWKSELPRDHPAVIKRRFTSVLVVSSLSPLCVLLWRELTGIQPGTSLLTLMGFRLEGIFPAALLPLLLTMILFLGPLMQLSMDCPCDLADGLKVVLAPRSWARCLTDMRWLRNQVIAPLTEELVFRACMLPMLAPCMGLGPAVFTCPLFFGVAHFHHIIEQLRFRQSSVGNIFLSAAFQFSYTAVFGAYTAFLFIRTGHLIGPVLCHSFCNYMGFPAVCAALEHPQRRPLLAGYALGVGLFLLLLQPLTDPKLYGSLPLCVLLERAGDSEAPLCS

outcome, inactive:
COc1ccccc1CC(=O)Nc1ccc2c(C)cc(=O)oc2c1
O=S(=O)(c1ccccc1)c1nc(-c2ccco2)oc1N1CCCCC1
CCCCNC(=S)N=Nc1c(O)n(Cc2ccccc2)c2ccccc12
CCn1c(C)nc2c(=O)oc3ccccc3c21
O=C(Nc1cccc2ncccc12)c1cccnc1
COc1ccc(S(=O)(=O)NCC2CCCO2)cc1NC(=O)c1ccccc1F (stereo not drawn)
CCOc1ccc(-c2c(C(=O)N/N=C/c3cccs3)nnn2-c2nonc2N)cc1
COC(=O)/C=c1\[nH]c2nnc(C)n2c1=O
CC1=CC2=NC(=O)CC(C)(C(=O)N(CC(=O)NC3CCCC3)Cc3ccccc3)N2C=C1 (stereo not drawn)
COc1cccc(CNc2nc3nc(C)cc(C)n3n2)c1
Cc1cc(C)cc(N2CC(O)=C(c3nc4ccccc4c(=O)[nH]3)C2=N)c1
Cc1nc(SC(C(=O)c2ccccc2)c2ccccc2)nc2ccccc12 (stereo not drawn)
COc1ccccc1NC(=O)/C(=C\c1cccnc1)NC(=O)c1ccc(C)cc1
CCOc1ccc(-n2c(SCc3ccc([N+](=O)[O-])cc3)nnc2-c2ccc(OC)cc2)cc1
C[C@@]12CCC=C[C@H]1[C@H](c1ccc(/C=C/c3ccccc3)cc1F)N(Cc1ccccc1)C2=O
COc1ccc(/C=N/NC(=O)c2ccc(Cl)cc2)cc1COC(C)=O
CCCN(CCC)CCNC(=O)c1cc2c(-c3ccccc3F)nn(C)c2s1
Cc1nc(N2CCOCC2)c2c(C)c(C(=O)Nc3ccc(C(F)(F)F)cc3)sc2n1
CCCOc1ccc(-c2c(C(=O)N/N=C/c3cccs3)nnn2-c2nonc2N)cc1
c1ccc(-n2cnnc2SCc2cn3cccnc3n2)cc1
COc1ccc(C2c3c(ncn(CCN4CCOCC4)c3=N)Oc3ccc4ccccc4c32)cc1 (stereo not drawn)
CCOc1ccc(C2C(C(=O)OC)=CN(C(C)c3ccccc3)C=C2C(=O)OC)cc1 (stereo not drawn)
CCOC(=O)c1c(NC(=O)COc2ccccc2F)sc2c1CC(C)(C)NC2(C)C
CC(=O)C(C)Oc1ccc2c3c(c(=O)oc2c1)CCCC3 (stereo not drawn)
COc1cc2ccccc2cc1C(=O)N(CCN(C)C)c1nc2ccc(C)cc2s1
C/C(CC1(O)C(=O)Nc2ccccc21)=N\O (stereo not drawn)
CS(=O)(=O)Nc1ccccc1C(=O)NC1CC2CCC1C2 (stereo not drawn)
c1ccc(-n2nnnc2SCc2cn3cccnc3n2)cc1
O=C(O)CCc1nc2cc(C(F)(F)F)ccc2n(Cc2ccccc2)c1=O
CCOC(=O)[C@@H]1[C@H]2COc3ccc(Br)cc3[C@@H]2N2C(=O)N(c3cccc(Cl)c3)C(=O)[C@]12C
O=C(Nc1ccc(N2CCOCC2)c(Cl)c1)c1cc2ccccc2o1
Cc1cccc(NS(=O)(=O)c2ccc(C)c(C(=O)OCC(=O)Nc3cc(C)on3)c2)c1
Cc1ccc(-c2cc3cccc[n+]3cc2-c2ccc(C)cc2)cc1
Cc1c(Cl)c([N+](=O)[O-])nn1CC(=O)N1CCCc2ccccc21
COc1ccccc1-n1c(-c2ccccc2)c[nH]c1=S
COc1ccc(-c2cc(C(F)(F)F)nc(SCC(=O)NCc3cnn(C)c3C)n2)cc1OC
COCCNc1nc(N)c([N+](=O)[O-])c(N2CCCCCC2)n1
Cc1ccc(-c2cc(-c3ccccc3)c(C#N)c(Br)n2)cc1
